± gives the standard deviation of the averaged measurements.
What was measured:
[1] = system: NanoLuc luciferase (NLuc); test: residual bioluminescent signal relative to negative (DMSO) control; higher = less interference (more residual luciferase signal)
Summary of the method: (§1)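 Metal salts in water were tested at 0.01, 1 and 5 mM final against purified firefly, NanoLuc or Renilla luciferase, with a 10 min room-temperature pre-incubation and a luminescence read 10 min after substrate addition. Each value of residual signal is a well's luminescence as a percentage of the plate's mean vehicle-only signal.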

[2] = system: Renilla luciferase (RLuc); test: as above
Summary of the method: as §1

[3] = metal salt concentration 0.01 mM, HEPES conditions (100 mM HEPES, 0.1% BSA, pH 7.5)
[4] = metal salt concentration 0.01 mM, screening conditions (PBS, 0.1% BSA, pH 7.4)
[5] = metal salt concentration 1 mM, HEPES conditions (100 mM HEPES, 0.1% BSA, pH 7.5)
[6] = metal salt concentration 1 mM, screening conditions (PBS, 0.1% BSA, pH 7.4)
[7] = metal salt concentration 5 mM, HEPES conditions (100 mM HEPES, 0.1% BSA, pH 7.5)
[8] = metal salt concentration 5 mM, screening conditions (PBS, 0.1% BSA, pH 7.4)
[9] = metal salt concentration 0.01 mM, HEPES conditions (100 mM HEPES, 0.05% BSA, 0.3 M sodium ascorbate, pH 7.5)
[10] = metal salt concentration 0.01 mM, screening conditions (50 mM Tris-HCl, […] KH2PO4, […] NaCl, 0.25 mM EDTA, 0.1% BSA, 0.3 M sodium ascorbate, pH 7.4)
[11] = metal salt concentration 1 mM, HEPES conditions (100 mM HEPES, 0.05% BSA, 0.3 M sodium ascorbate, pH 7.5)
[12] = metal salt concentration 1 mM, screening conditions (50 mM Tris-HCl, […] KH2PO4, […] NaCl, 0.25 mM EDTA, 0.1% BSA, 0.3 M sodium ascorbate, pH 7.4)
[13] = metal salt concentration 5 mM, HEPES conditions (100 mM HEPES, 0.05% BSA, 0.3 M sodium ascorbate, pH 7.5)
[14] = metal salt concentration 5 mM, screening conditions (50 mM Tris-HCl, […] KH2PO4, […] NaCl, 0.25 mM EDTA, 0.1% BSA, 0.3 M sodium ascorbate, pH 7.4)

| SMILES | residual bioluminescent signal [1, 3] | residual bioluminescent signal [1, 4] | residual bioluminescent signal [1, 5] | residual bioluminescent signal [1, 6] | residual bioluminescent signal [1, 7] | residual bioluminescent signal [1, 8] | residual bioluminescent signal [2, 9] | residual bioluminescent signal [2, 10] | residual bioluminescent signal [2, 11] | residual bioluminescent signal [2, 12] | residual bioluminescent signal [2, 13] | residual bioluminescent signal [2, 14] |
| --- | --- | --- | --- | --- | --- | --- | --- | --- | --- | --- | --- | --- |
| O=[N+]([O-])[O-].O=[N+]([O-])[O-].[Cu+2] [copper(II) nitrate] | 95.5 ± 6.9% | 90.4 ± 2.7% | 0.235 ± 0.062% | 0.732 ± 0.11% | 0.689 ± 0.91% | 0.201 ± 0.12% | 99.3 ± 10% | 104 ± 6.5% | 0.774 ± 0.61% | 0.583 ± 0.34% | 0.774 ± 0.24% | 0.897 ± 0.62% |
| O=[N+]([O-])[O-].[K+] [potassium nitrate] | 95.2 ± 2.4% | 104 ± 1.6% | 90.9 ± 1.1% | 94.9 ± 3.4% | 101 ± 2% | 101 ± 4.7% | 110 ± 7.7% | 101 ± 7.9% | 104 ± 1.4% | 108 ± 11% | 109 ± 5.3% | 102 ± 3.8% |
| O=[N+]([O-])[O-].[Na+] [sodium nitrate] | 89.7 ± 1.5% | 96.7 ± 2.3% | 91.8 ± 4.2% | 93.2 ± 3.3% | 102 ± 2.5% | 94.1 ± 2.8% | 93.9 ± 5.2% | 101 ± 3.4% | 96.7 ± 2.8% | 97.6 ± 5.2% | 109 ± 7.3% | 107 ± 2.8% |
| O=[N+]([O-])[O-].O=[N+]([O-])[O-].O=[N+]([O-])[O-].[Ga+3] [gallium(III) nitrate] | – | – | – | – | – | – | 105 ± 12% | 98.9 ± 6% | 10.6 ± 0.8% | 112 ± 11% | 3.03 ± 1.8% | 1.92 ± 1.4% |
| O=[N+]([O-])[O-].O=[N+]([O-])[O-].O=[N+]([O-])[O-].[Al+3] [aluminium nitrate] | 95.9 ± 2.5% | 100 ± 2.5% | 68.7 ± 3.2% | 89.9 ± 5.7% | 107 ± 1.8% | 103 ± 4.9% | 85.7 ± 7.3% | 91.1 ± 1% | 7.39 ± 0.84% | 90.2 ± 1.4% | 103 ± 2.5% | 94.2 ± 6.2% |
| O=[N+]([O-])[O-].O=[N+]([O-])[O-].[Cd+2] [cadmium nitrate] | 93.8 ± 1.4% | 98.2 ± 1.1% | 74.64 ± 0.51% | 62.1 ± 7.8% | 84.1 ± 2.6% | 22.1 ± 1.6% | 100 ± 15% | 102 ± 9.5% | 11.8 ± 0.97% | 45.6 ± 6.1% | 1.41 ± 0.32% | 12.2 ± 3.1% |
| O=[N+]([O-])[O-].O=[N+]([O-])[O-].[Ca+2] [calcium nitrate] | – | – | – | – | – | – | 83 ± 5.8% | 79.9 ± 9.1% | 92.3 ± 4.3% | 86.7 ± 4.6% | 106 ± 6.2% | 19.5 ± 7.2% |
| O=[N+]([O-])[O-].O=[N+]([O-])[O-].[Zn+2] [zinc nitrate] | – | – | – | – | – | – | 86 ± 1.9% | 96.8 ± 8.7% | 11.8 ± 2.2% | 85.7 ± 3.5% | 1.13 ± 0.12% | 14.9 ± 12% |
| O=[N+]([O-])[O-].[Li+] [lithium nitrate] | – | – | – | – | – | – | 88.6 ± 6.9% | 87.4 ± 5.8% | 94.2 ± 14% | 86.8 ± 1.4% | 97.7 ± 6.4% | 88.5 ± 5.5% |
| O=[N+]([O-])[O-].O=[N+]([O-])[O-].[Pb+2] [lead(II) nitrate] | – | – | – | – | – | – | 102 ± 1.7% | 112 ± 8.2% | 42.9 ± 4.4% | 69.9 ± 14% | 30.2 ± 3.3% | 5.96 ± 0.97% |
| O=[N+]([O-])[O-].O=[N+]([O-])[O-].[Ni+2] [nickel(II) nitrate] | – | – | – | – | – | – | 82.5 ± 12% | 99.08 ± 0.95% | 57.9 ± 4.5% | 79.3 ± 3.2% | 22.4 ± 2.8% | 52.7 ± 11% |
| [Cl][Sn][Cl] [tin(II) chloride] | – | – | – | – | – | – | 103 ± 4.7% | 96.3 ± 7.4% | 103 ± 11% | 95.3 ± 12% | 92.9 ± 2.4% | 11.3 ± 2.3% |
| O=[N+]([O-])[O-].[Ag+] [silver nitrate] | – | 28 ± 4.6% | – | 1.98 ± 0.46% | – | 2.05 ± 0.58% | – | – | – | – | – | – |
